These results are taken from the antibiotic and cytotoxicity screens of Wong et al. (2023).

The campaign covered roughly 39,000 compounds. About 3,300 (8.5%) were called active. The sample holds actives, similar compounds and a random draw of the others, so the mix is not that of the screen.

The test system of the test is HepG2. Description: cytotoxicity call (relative viability < 0.9). The conditions noted are these: 10 µM.
With `C[C@@H]1CCCCO[C@H](CN(C)S(C)(=O)=O)[C@@H](C)CN([C@@H](C)CO)C(=O)c2cc(N(C)C)ccc2O1`, the cytotoxicity call was “inactive”. Next, `COc1ccc(CN(C)C[C@@H]2OCCCC[C@@H](C)Oc3ccc(NC(=O)Nc4cccc5ccccc45)cc3C(=O)N([C@H](C)CO)C[C@@H]2C)cc1`: “inactive”; `COc1ccc(C(=O)O)cc1`: “inactive”. Take `COc1ccc2c3c([nH]c2c1)[C@@H](CO)N(CC1CCOCC1)C[C@]13CCN(CC1)C(=O)C1CCOCC1`: the cytotoxicity call is “inactive”.

In the case of `CC(=O)N(O)CCCCNC(=O)CCC(=O)N(O)CCCCCNC(=O)CCC(=O)N(O)CCCCCN`, the cytotoxicity call is “inactive”. As for `O=C(C[C@@H]1C[C@H]2c3cc(NS(=O)(=O)c4ccc(F)cc4)ccc3O[C@H]2[C@H](CO)O1)NCCc1ccccc1`, the entry is “inactive”; as for `Cc1noc(C)c1NC(=O)N(C)C[C@H]1OCCCC[C@H](C)Oc2ccc(NC(=O)c3ccccc3)cc2C(=O)N([C@H](C)CO)C[C@@H]1C`, “inactive”. As for `C[C@@H]1CN([C@H](C)CO)C(=O)CCCn2cc(nn2)CO[C@@H]1CN(C)C(=O)c1cc(-c2ccccc2)on1`, the entry is “inactive”. In the case of `C[C@H]1CN([C@@H](C)CO)C(=O)c2cc(NS(C)(=O)=O)ccc2O[C@@H]1CN(C)C(=O)Nc1ccc(F)cc1`, the cytotoxicity call was “active”. As for `CC/N=C1\S[C@@H](CC(=O)NC)C(=O)N1CC`, the cytotoxicity call is “inactive”. As to `C[C@@H]1CCCCO[C@@H](CN(C)C(=O)C2CCCCC2)[C@@H](C)CN([C@H](C)CO)C(=O)c2cc(NC(=O)Nc3ccc(C(F)(F)F)cc3)ccc2O1`, the cytotoxicity call was “inactive”. For `CCC(C(C)O)n1ncn(-c2ccc(N3CCN(c4ccc(OCC5COC(Cn6cncn6)(c6ccc(F)cc6F)C5)cc4)CC3)cc2)c1=O` (stereo not drawn), the cytotoxicity call is “active”.

Regarding `Cc1noc(C)c1S(=O)(=O)N(C)C[C@H]1OCCCC[C@H](C)Oc2ccc(NS(=O)(=O)c3cn(C)cn3)cc2C(=O)N([C@@H](C)CO)C[C@@H]1C`, the cytotoxicity call is “inactive”.

For the molecule `C[C@@H]1ON(c2ccc(C(=O)OC(C)(C)C)cc2)[C@H](c2ccc(O)cc2)[C@H]1C(=O)N1C(=O)OC[C@H]1Cc1ccccc1`, the cytotoxicity call was “inactive”. Next, `C[C@H](CO)N1C[C@H](C)[C@@H](CN(C)Cc2ccc(-c3ccccc3)cc2)Oc2ccc(NS(=O)(=O)c3cccs3)cc2C1=O`: “inactive”; `O=C(O)c1csc2ccccc12`: “inactive”; `C[C@H]1CN([C@@H](C)CO)C(=O)c2cc(NC(=O)Nc3ccc(C(F)(F)F)cc3)ccc2O[C@H]1CN(C)C(=O)NC1CCCCC1`: “inactive”. `C[C@@H]1CCCCO[C@H](CN(C)C(=O)NC2CCCCC2)[C@H](C)CN([C@@H](C)CO)C(=O)c2cc(NC(=O)C3CCCCC3)ccc2O1`: the cytotoxicity call is “inactive”.

For the molecule `CC(C)NC(=O)N(C)C[C@H]1Oc2cc(C#Cc3ccccn3)ccc2S(=O)(=O)N([C@H](C)CO)C[C@@H]1C`, the cytotoxicity call was “inactive”. On to `C[C@H]1CN([C@@H](C)CO)C(=O)Cc2cc(NS(C)(=O)=O)ccc2O[C@@H]1CN(C)C(=O)Nc1ccccc1`, for which the cytotoxicity call is “inactive”. As for `C[C@@H]1CCCCO[C@@H](CN(C)S(C)(=O)=O)[C@H](C)CN([C@@H](C)CO)C(=O)c2cc(NS(=O)(=O)c3ccc(F)cc3)ccc2O1`, the entry is “inactive”.

On to `C[C@@H]1CN([C@H](C)CO)C(=O)c2cc(NC(=O)CCCCCC(=O)Nc3ccccc3N)ccc2O[C@H]1CN(C)CC1CCCCC1`, for which the cytotoxicity call is “inactive”.

For `CC(C)NC(=O)Nc1cccc2c1O[C@H](CN(C)Cc1ccc3c(c1)OCO3)[C@@H](C)CN([C@@H](C)CO)C2=O`, the cytotoxicity call was “inactive”.

Regarding `CC(C)NC(=O)Nc1ccc2c(c1)CC(=O)N([C@H](C)CO)C[C@@H](C)[C@@H](CN(C)Cc1ccc(Oc3ccccc3)cc1)O2`, the cytotoxicity call was “active”.

With `C[C@@H]1CN([C@@H](C)CO)C(=O)c2cc(NS(=O)(=O)c3cn(C)cn3)ccc2O[C@@H](C)CCCCO[C@H]1CN(C)Cc1ccc(C(F)(F)F)cc1`, the cytotoxicity call is “inactive”.

Turning to `C[C@@H]1CCCCO[C@H](CN(C)CC2CCCCC2)[C@H](C)CN([C@H](C)CO)C(=O)c2cc(NS(=O)(=O)c3ccc(Cl)cc3)ccc2O1`, the cytotoxicity call is “inactive”. As for `C[C@H]1CN([C@@H](C)CO)C(=O)c2cccc(NC(=O)c3cnccn3)c2O[C@@H]1CN(C)C(=O)Nc1ccc(F)cc1`, the entry is “inactive”; as for `CO[C@@H]1[C@@H](O[C@@H]2O[C@H](C)[C@@H](O[C@H]3C[C@@](C)(O)[C@@H](O)[C@H](C)O3)[C@H](N(C)C)[C@H]2O)[C@@H](CC=O)C[C@@H](C)[C@@H](O[C@H]2CC[C@H](N(C)C)[C@@H](C)O2)/C=C/C=C/CC(C)OC(=O)C[C@H]1OC(C)=O` (stereo partly drawn), “inactive”.

As for `N#CCSc1n[nH]c(=O)[nH]c1=O`, the cytotoxicity call was “inactive”. Next, `COc1ccc(NC(=O)N2C[C@H](O)COC[C@@H]3O[C@@H](CC(=O)NC4Cc5ccccc5C4)CC[C@H]32)cc1`: “inactive”. Next, `C[C@@H]1CN([C@@H](C)CO)C(=O)c2cccc(NC(=O)CCCCCC(=O)Nc3ccccc3N)c2O[C@H]1CN(C)Cc1ccc(-c2ccccc2)cc1`: “inactive”; `COc1ccc(CN(C)C[C@H]2OCCCC[C@H](C)Oc3ccc(NC(=O)Nc4ccc(C(F)(F)F)cc4)cc3C(=O)N([C@@H](C)CO)C[C@@H]2C)cc1`: “active”. For the molecule `Cc1noc(C)c1NC(=O)N(C)C[C@H]1Oc2ncc(C#CCN(C)C)cc2C(=O)N([C@@H](C)CO)C[C@H]1C`, the cytotoxicity call was “inactive”. Next, `COc1ccc(NC(=O)N(C)C[C@@H]2OCCCC[C@H](C)Oc3ccc(NS(=O)(=O)c4ccc(Cl)cc4)cc3C(=O)N([C@@H](C)CO)C[C@@H]2C)cc1`: “inactive”.

On to `COc1ccc(C(=O)Nc2ccc3c(c2)C(=O)N(C)[C@H]2CC[C@H](CC(=O)NCC4CC4)O[C@H]2CO3)cc1`, for which the cytotoxicity call was “inactive”. Turning to `CC(C)OC(=O)OCOP(=O)(CO[C@H](C)Cn1cnc2c(N)ncnc21)OCOC(=O)OC(C)C`, the cytotoxicity call was “inactive”.

With `CCCC(=O)Nc1ccc(OCC(O)CNC(C)C)c(C(C)=O)c1.Cl` (stereo not drawn), the cytotoxicity call is “inactive”. As for `CCCc1nn(C)c2c(=O)[nH]c(-c3cc(S(=O)(=O)N4CCN(C)CC4)ccc3OCC)nc12.O=C(O)CC(O)(CC(=O)O)C(=O)O`, the entry is “active”; as for `NNC(=O)c1cccc(C(=O)NO)c1`, “inactive”; as for `C[C@H](CO)N1C[C@H](C)[C@H](CN(C)Cc2ccc3c(c2)OCO3)OCCCC[C@H](C)Oc2ccc(NC(=O)Nc3ccc4c(c3)OCO4)cc2C1=O`, “active”. As for `C[C@@H]1CN([C@@H](C)CO)C(=O)c2cccc(NC(=O)CCCCCC(=O)Nc3ccccc3N)c2O[C@@H]1CN(C)Cc1ccc(Oc2ccccc2)cc1`, the cytotoxicity call is “active”.

`C[C@@H]1CN([C@H](C)CO)C(=O)c2cc(Br)cnc2O[C@@H]1CN(C)Cc1ccc2c(c1)OCO2`: the cytotoxicity call is “inactive”.

For `C=CCC[C@H](Cc1ccc(F)cc1)C(=O)OC[C@H](Cc1c[nH]c2ccccc12)NC(=O)[C@@H](CC=C)CC(=O)N[C@H](CO)Cc1ccccc1`, the cytotoxicity call is “active”. With `Cc1noc(C)c1NC(=O)N(C)C[C@H]1OCCCC[C@@H](C)Oc2ccc(NC(=O)NC3CCCCC3)cc2C(=O)N([C@@H](C)CO)C[C@H]1C`, the cytotoxicity call was “inactive”. In the case of `Cc1ccc(NC2=CC(=O)C[C@H](c3ccc(Cl)cc3)C2)cc1`, the cytotoxicity call was “inactive”. Next, `COc1ccc(NC(=O)Nc2ccc3c(c2)CC(=O)N([C@@H](C)CO)C[C@H](C)[C@@H](CN(C)C(=O)Nc2ccc(C(F)(F)F)cc2)O3)cc1`: “inactive”; `OCc1ccc(O)cc1`: “inactive”; `C[C@H]1CN([C@@H](C)CO)C(=O)c2cc(NC(=O)Cc3ccccc3)ccc2O[C@H]1CN(C)S(=O)(=O)c1cn(C)cn1`: “inactive”. As for `Cc1ccc(S(=O)(=O)Nc2ccc3c(c2)CC(=O)N([C@@H](C)CO)C[C@H](C)[C@@H](CN(C)S(C)(=O)=O)O3)cc1`, the entry is “inactive”. Take `C[C@@H]1CN([C@@H](C)CO)C(=O)c2cc(NC(=O)c3ccncc3)ccc2O[C@@H]1CN(C)S(=O)(=O)c1ccc(F)cc1`: the cytotoxicity call is “inactive”. As to `COCC(=O)N1CC[C@@H]2N(S(C)(=O)=O)CC[C@@]2(C(=O)N2CCOCC2)CC1`, the cytotoxicity call was “inactive”. On to `C[C@H]1CN([C@@H](C)CO)C(=O)c2cc(NC(=O)Cc3cn(C)c4ccccc34)ccc2O[C@H]1CN(C)Cc1ccc(Cl)c(Cl)c1`, for which the cytotoxicity call is “inactive”.

In the case of `C[C@H](CO)N1C[C@H](C)[C@@H](CN(C)S(=O)(=O)c2ccccc2)Oc2ccc(NC(=O)CCC(F)(F)F)cc2CC1=O`, the cytotoxicity call was “inactive”.

Turning to `O=C(C[C@@H]1CC[C@H]2[C@@H](COC[C@H](O)CN2C(=O)Nc2ccc(F)cc2)O1)NCCCN1CCOCC1`, the cytotoxicity call is “inactive”. Next, `COc1ccc(NC(=O)N2CCCCN3[C@H](COCCN(C)C)[C@H](c4ccc(C#Cc5ccccc5)cc4)[C@@H]3C2)cc1`: “active”; `C[C@@H]1CCCCO[C@@H](CN(C)CC2CCCCC2)[C@@H](C)CN([C@H](C)CO)C(=O)c2cc(NC(=O)Nc3ccc(F)cc3)ccc2O1`: “inactive”; `COc1ccc(CN(C)C[C@H]2OCCCC[C@@H](C)Oc3ccc(NC(=O)Nc4c(C)noc4C)cc3C(=O)N([C@H](C)CO)C[C@@H]2C)cc1`: “inactive”.

`C[C@H](CO)N1C[C@H](C)[C@@H](CN(C)Cc2ccc(Cl)c(Cl)c2)Oc2ccc(NC(=O)CCCCCC(=O)Nc3ccccc3N)cc2CC1=O`: the cytotoxicity call is “inactive”. `COc1ccc(S(=O)(=O)Nc2ccc3c(c2)C(=O)N([C@@H](C)CO)C[C@@H](C)[C@H](CN(C)S(=O)(=O)c2ccccc2)O3)cc1`: the cytotoxicity call was “inactive”.

Consider `C[C@H](CO)N1C[C@H](C)[C@H](CN(C)S(=O)(=O)c2ccc(F)cc2)Oc2c(NS(=O)(=O)c3ccccc3)cccc2C1=O`, for which the cytotoxicity call was “inactive”. Next, `C[C@H](CO)N1C[C@H](C)[C@@H](CN(C)Cc2ccc(Oc3ccccc3)cc2)Oc2ccc(NC(=O)Nc3ccc(F)cc3)cc2C1=O`: “inactive”; `Cc1ccc(S(=O)(=O)N(C)C[C@@H]2OCCCC[C@H](C)Oc3ccc(NC(=O)Cc4ccccc4)cc3C(=O)N([C@H](C)CO)C[C@@H]2C)cc1`: “active”.

Take `CN1C(=O)c2cc(NS(=O)(=O)c3cccc(F)c3)ccc2OC[C@H]2O[C@H](CC(=O)NCCN3CCCCC3)CC[C@H]21`: the cytotoxicity call was “inactive”.
